CHX counter = Cycloheximide Counterscreen for Small Molecule Inhibitors of Shiga Toxin; cell reporter, cycloheximide protein synthesis inhibition counterscreen; max response, %; 12% of 300,000 active; AID 2314, 2010; in the data active means max response mostly above about 13%, no sharp cut-off; inactive means mostly below about 14%; further: read at 38.3 µM for the half of the compounds with a filed dose
Pf growth 48h = Primary qHTS for delayed death inhibitors of the malarial parasite plastid, 48 hour incubation; 5.9% of 310,000 active; P. falciparum luciferase growth in erythrocytes, 48 h; Potency, µM (top dose mostly 28.7 µM), actives largely listed as inhibitors
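Erythrocytes infected with P. falciparum carrying an integrated firefly luciferase reporter (2% hematocrit, 0.1% parasitemia final) were exposed to compounds in RPMI 1640 with 0.5% Albumax at 37 C, 5% CO2. Growth inhibition was scored as reduced luminescence.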
Marburg entry inh = qHTS for inhibitors of binding or entry into cells for Marburg Virus; Potency, µM (highest dose often 37.8 µM), actives largely listed as inhibitors; 1.8% of 300,000 active; Marburg virus pseudotyped entry inhibition, cell reporter; calls by dose curve; tested in HEK293 cells
Pf growth 96h = Primary qHTS for delayed death inhibitors of the malarial parasite plastid, 96 hour incubation; 6.9% of 320,000 active; Potency, µM (top dose mostly 28.7 µM), most hits filed as inhibitors; P. falciparum luciferase reporter growth, 96 h; AID 504834, 2011
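96 h incubation, 37 C, 5% CO2, of luciferase-reporter P. falciparum-infected RBCs (2% hematocrit, 0.05% parasitemia final) with test compounds; endpoint luminescence.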
Shiga inhibitor = A qHTS for Small Molecule Inhibitors of Shiga Toxin. inhibition, % at 38.7 µM. 9.2% of 290,000 active. Vero cells, Shiga toxin protein synthesis inhibition reporter; in the data active means inhibition mostly above about 28%, no sharp cut-off; inactive means mostly below about 43%
Lassa entry inh = qHTS for Inhibitors of binding or entry into cells for Lassa Virus. Lassa virus pseudotype entry inhibition, cell reporter. 1.2% of 300,000 active. Potency, µM (titrated, usually from 37.9 µM), actives largely listed as inhibitors; calls by dose curve; tested in HEK293 cells; further: nearly all actives have a fitted effect of over 50% in size
A number is an active result; - = inactive; ? = inconclusive; . = no result shown; + = active, no number. Only some compounds are listed: those with a hit (about 19% of all), similar ones and a draw of the others. Unless noted, the call rests on the fitted dose curve; in most records, active means well fitted inhibition curve with a large enough effect; inconclusive means small, poorly fitted or top-dose-only effect, or another doubt; inactive means no such curve, though single readings can be large or run the other way.

SMILES	CHX counter	Pf growth 48h	Marburg entry inh	Pf growth 96h	Shiga inhibitor	Lassa entry inh
CC(C)c1cc(C(=O)Nc2cc(Br)ccc2O)no1	36	?	-	.	120	-
Cc1c(C(=O)NC(C)C)c(-c2ccccc2)nn1-c1ccccc1	-	-	-	-	-	-
CC(NCCN(C)C)C(=O)C12CC3CC(CC(C3)C1)C2 (stereo unspecified)	-	?	.	5.9µM	-	.
CC(C)c1ccccc1NC(=O)CNCCOc1ccccc1F	-	.	.	-	-	.
CC(=O)c1cccc(NC(=S)NC(=O)c2cncc(Br)c2)c1	20	-	.	-	-	.
C=CCn1c(SCc2ccc(C#N)cc2)nnc1-c1ccc(C)cc1	-	?	?	12µM	-	-
O=c1cc(Nc2ccc3c(c2)OCCO3)[nH]c(=O)n1C1CCCCC1	-	2.08µM	?	-	23.2	-
Cc1ccc(N2CCN(/N=C/c3sccc3C)CC2)cc1	12	-	-	-	-	-
Cc1ccc(N2C(=O)CS/C2=N\C(=S)Nc2ccccc2)cc1	-	-	-	4.1µM	-	?
Cc1cccc2cc(C#N)c(NCCNC(=O)COc3ccccc3)nc12	-	-	.	-	-	.
CCC(=O)N1CCc2cc(CNS(=O)(=O)c3cccs3)ccc21	.	.	.	.	.	-
COC(=O)c1cc(OC)c(OC)cc1NC(=O)CCCCCN1C(=O)CCC1=O	-	-	-	.	-	-
CC(=O)c1c(NCc2ccccc2)nc(=O)n(-c2ccccc2)c1C	23.9	-	-	-	-	?
CCCCNc1nc(-c2ccccc2)c(C(=O)OCC)cc1C#N	-	?	?	?	-	11µM
CCOC(=O)C1(CCc2ccccc2)CCN(C(=O)C2=C(C)OCCO2)CC1	22	-	-	?	42	-
O=C(c1cccc(Cl)c1)C1CCCN(C(=O)c2ccc3c(c2)OCO3)C1 (stereo unspecified)	-	-	.	?	-	.
CCOc1cc(/C=N/O)ccc1OS(=O)(=O)c1ccc(C)cc1	-	-	?	-	-	?
CCn1c(-c2ccc(C)cc2)nn(CC(=O)NCCc2ccccc2)c1=S	-	-	8.91µM	?	-	?
COc1ccccc1C(=O)COC(=O)C1(C)CC1(Cl)Cl (stereo unspecified)	.	.	-	.	.	?
CCCCn1c(SCC(=O)NCc2cccs2)nc2c1c(=O)n(C)c(=O)n2C	-	.	-	9.3µM	-	-
Cc1cccc(-c2ncc(S(=O)(=O)C(C)(C)C)c(N)n2)c1	11	-	-	-	-	?
COc1ccc(C(=O)N/N=C(\c2ccccc2)c2ccccn2)cc1	-	2.62µM	9.2µM	3.7µM	53.4	?
CCCn1c(COc2ccccc2OC)nc2ccccc21	14	-	-	-	.	-
Fc1cnc(N2CCN(c3ccccc3)CC2)nc1N1CCN(c2ccccc2)CC1	-	13µM	?	-	-	?
O=C(c1ccc2c(c1)OCO2)N1CCN(c2ccccc2)CC1	-	?	-	.	-	-
SMILES	CHX counter	Pf growth 48h	Marburg entry inh	Pf growth 96h	Shiga inhibitor	Lassa entry inh
Cc1cc(C)cc(NC(=O)c2cc(Cl)sc2Cl)c1	30	-	-	-	-	-
Cc1cc(NS(=O)(=O)c2ccc(NC(=O)/C=C/c3c(F)cccc3Cl)cc2)nc(C)n1	-	?	.	-	-	.
CC1CCCCC1NC(=O)CN1C(=O)NC(Cc2ccccc2)(Cc2ccccc2)C1=O (stereo unspecified)	-	-	-	.	-	-
CN(CC1COCCO1)C(=O)c1cc(COc2c(F)cccc2F)on1 (stereo unspecified)	27	-	?	-	53	-
CCOC(=O)C1=C(N)OC2=C(C(=O)CC(C)(C)C2)C1c1ccco1 (stereo unspecified)	-	-	-	-	-	-
CSc1cccc(NC(=O)CSc2ncccc2C(=O)Oc2cccc([N+](=O)[O-])c2)c1	17	-	-	?	-	-
Cc1noc(C)c1-c1nc(CS(=O)(=O)c2ccc(Cl)cc2)no1	-	-	-	-	-	-
CCC(=O)Nc1ccc(C(=O)OCc2ccccc2)cc1	39.0	-	?	-	77.4	-
CC(=O)c1c(C)nc(Nc2nc3ccccc3s2)nc1C	68.0	-	.	-	98.1	.
CC1=C(C(=O)Nc2cccc(C(=O)NCc3ccc(F)cc3)c2)SCCO1	-	-	.	?	-	.
COc1cc(CO)ccc1OCc1ccc(Cl)nc1	51.0	-	?	-	149.5	-
Cn1c(-c2c(N)n(CCc3ccccc3)c3nc4ccccc4nc23)nc2ccccc21	-	.	?	5.22µM	-	-
O=C(c1ccccc1)C(O)c1ccccc1 (stereo unspecified)	.	?	.	9.5µM	.	.
O=C(CCN1C(=O)/C(=C\C=C\c2ccccc2)SC1=S)Nc1cccc(C(=O)O)c1	-	-	.	?	-	.
COc1ccc(C(=O)O/N=C(\N)c2ccc(OC)c(OC)c2)cc1	27	?	.	-	160	.
O=C(Cn1cc(S(=O)(=O)Cc2cccc(Cl)c2)c2ccccc21)NCCc1ccccc1	.	.	.	.	.	-
NC(=O)c1c(NC(=O)C2COc3ccccc3O2)sc2c1CCN(Cc1ccccc1)C2 (stereo unspecified)	-	-	-	-	-	.
Nc1nc(NCc2ccc(Cl)cc2)nc(NCCO)c1[N+](=O)[O-]	-	?	?	?	-	?
CC(C)C[C@H](NC(=O)c1cc2cc(Cl)ccc2n1C)C(=O)N1CCC[C@H]1C(=O)O	-	-	.	?	-	.
CSCC[C@H](NC(=O)[C@@H]1CCCN1C(=O)CNC(=O)[C@H](CCCCN)NC(=O)[C@H](Cc1cnc[nH]1)NC(=O)[C@H](CO)NC(=O)[C@H](CC(C)C)NC(=O)[C@H](CCCN=C(N)N)NC(=O)[C@@H]1CCCN1C(=O)[C@H](CCCN=C(N)N)NC(=O)[C@@H]1CCC(=O)N1)C(=O)N1CCC[C@H]1C(=O)N[C@@H](Cc1ccccc1)C(=O)O	-	.	.	.	-	.
CN(CC(=O)O)S(=O)(=O)c1cccs1	-	-	-	-	-	-
Cc1ccc(S(=O)(=O)NC(=O)c2cc(C)n(CC(c3ccccc3)N(C)C)c2C)cc1 (stereo unspecified)	-	-	.	-	-	.
Cc1cccc(C(=O)N2CCNC(=O)C2CC(=O)Nc2cccc(Cl)c2)c1 (stereo unspecified)	-	-	.	-	-	.
COc1ccc2nc3cccc(OC)c3nc2c1	44	?	.	?	63	.
CN1CCN(C(=O)CSc2nc3ccc(NC(=O)c4ccccc4F)cc3s2)CC1	14	?	.	?	-	.
CC12CCC(=O)N1C(C(=O)Nc1cccc(S(=O)(=O)N3CCCCCC3)c1)CS2 (stereo unspecified)	.	-	?	13µM	.	-
CN1CCN(C(=O)CSc2nc(-c3ccncc3)ccc2C#N)CC1	-	-	-	?	-	-
COc1ccc2c(c1)CC/C(=C/c1ccccn1)C2=O	55.2	-	.	-	99.5	.
Cc1ccc(SCCc2ccc(C)nc2)cc1	22	-	-	-	+	-
COC(=O)C1=C(C)OC(N)=C(C#N)C1c1cc2cc(C)ccc2nc1Cl (stereo unspecified)	-	-	-	?	-	-

Screening data from PubChem BioAssay.
